# An excerpt weighted towards active compounds, which were near 1.1% of everything screened.
# NTR1 ag: agonists of human neurotensin receptor NTR1. P30989. NTR1-U2OS beta-arrestin-GFP spot imaging, agonist mode. activation, % at 20 µM. hit rate 0.17% among 330,000. AID 493036;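 active = activation at or above 40% of the spot to cytoplasm intensity ratio, with at least 20 cells analyzed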
# AI-2 QS mod: modulators of Vibrio harveyi AI-2 quorum sensing system. Vibrio harveyi JMH597 AI-2 luminescence/OD600 ratio, 9 h; stronger effect = lower value; strain lacks LuxN and CqsS sensors; 0 = neutral-control median. activity change, % at 7.5 µM. hit rate 0.4% among 300,000; in the data active = activity change below about -75%, passing the limit was not always enough;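 also: luminescence divided by OD600 gain over 9 h not by final OD600 alone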
# VLA-4 inh: inhibition in a human VLA-4 binding assay. AID 2557. hit rate 0.2% among 330,000. VLA-4 expressing cells, ligand binding flow cytometry. P13612. inhibition, % (about 7 µM as worked out from the volumes in the protocol); in the data active = inhibition above about 50%
# Target sequence (P13612 whole entry, looked up): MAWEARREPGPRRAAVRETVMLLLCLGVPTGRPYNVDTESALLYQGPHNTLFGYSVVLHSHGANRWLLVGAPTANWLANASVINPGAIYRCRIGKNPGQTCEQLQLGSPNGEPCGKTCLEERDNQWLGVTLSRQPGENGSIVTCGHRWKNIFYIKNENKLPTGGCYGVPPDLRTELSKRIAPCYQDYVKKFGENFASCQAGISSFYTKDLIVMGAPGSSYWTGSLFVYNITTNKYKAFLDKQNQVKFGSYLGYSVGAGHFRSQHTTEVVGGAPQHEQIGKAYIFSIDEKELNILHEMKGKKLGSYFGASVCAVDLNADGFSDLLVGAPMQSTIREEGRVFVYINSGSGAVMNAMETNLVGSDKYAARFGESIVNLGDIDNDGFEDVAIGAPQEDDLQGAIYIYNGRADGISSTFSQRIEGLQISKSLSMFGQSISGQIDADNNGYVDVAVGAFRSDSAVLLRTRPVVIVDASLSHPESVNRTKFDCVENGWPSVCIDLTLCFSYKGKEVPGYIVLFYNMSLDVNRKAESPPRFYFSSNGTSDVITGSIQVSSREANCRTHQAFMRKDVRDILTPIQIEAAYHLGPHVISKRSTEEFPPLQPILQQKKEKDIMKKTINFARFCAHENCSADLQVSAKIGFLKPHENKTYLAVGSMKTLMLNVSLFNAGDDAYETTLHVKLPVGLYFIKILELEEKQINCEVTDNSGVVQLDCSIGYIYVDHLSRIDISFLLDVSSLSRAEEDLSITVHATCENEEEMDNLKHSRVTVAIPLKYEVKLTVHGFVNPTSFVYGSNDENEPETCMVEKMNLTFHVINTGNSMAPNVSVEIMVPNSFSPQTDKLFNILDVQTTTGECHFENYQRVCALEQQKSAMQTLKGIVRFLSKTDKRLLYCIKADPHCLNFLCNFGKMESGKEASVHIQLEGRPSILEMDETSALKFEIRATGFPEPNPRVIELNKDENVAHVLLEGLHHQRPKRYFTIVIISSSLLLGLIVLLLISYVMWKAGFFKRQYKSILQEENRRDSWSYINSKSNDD
# DSG3 Ab inh: blocks pemphigus antibody binding to human desmoglein-3 | P32926 | DSG3-coupled beads, scFv-anti-DSG3-GFP binding, flow cytometry; stronger effect = lower value | binding (percent of control), % at 10 µM | hit rate 0.48% among 310,000;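 active = binding more than 3 SD below its plate's average and above zero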
# VLA-4 allo CP: human VLA-4 allosteric modulation in cherry picked compounds; inhibition, % at 6.7 µM; shares compounds with VLA-4 inh; hit rate 2% among 1,300; U937 cells, HUTS-21 LIBS mAb binding, flow cytometry; LDV ligand present at threefold Kd; in the data active = inhibition above about 40%
# NTR1 ag conf: NTR1 (human) agonism, confirmed. activation, % at 20 µM. shares compounds with NTR1 ag. AID 504550. hit rate 38% among 480. NTR1-U2OS beta-arrestin-GFP translocation imaging;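 active = mean activation at 20 µM of at least 40%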
# Numbers stand for hits; – = inactive; ? = inconclusive; · = no result shown.
SMILES,NTR1 ag,AI-2 QS mod,VLA-4 inh,DSG3 Ab inh,NTR1 ag conf,others
CC(C)N(C)Cc1nnnn1CC(=O)N(C)Cc1ccc(F)cc1,–,–,–,–,·,
COc1ccccc1-c1cn[nH]c1-c1ccc(OCc2ccccc2F)cc1O,40,–,–,–,–,
O=C(NC1CCCCC1)c1cc2nc(-c3ccco3)cc(C(F)(F)F)n2n1,·,–,·,–,·,
Nc1c(-c2ccccn2)cnn1-c1nc(-c2ccc(F)cc2)cs1,–,–,–,–,·,
COc1ccc(CCNC(=O)CC(=O)N/N=C\c2ccc(OCC(N)=O)cc2)cc1OC,·,·,·,–,·,
CC(C)C(=O)N1CCN(c2ccc(NC(=O)c3ccc4c(c3)OCCO4)cc2Cl)CC1,90,–,–,·,85,
CC1CCCC(C)N1CCCNC(=O)c1ccc2nc(N3CCCCC3)sc2c1 (stereo unspecified),–,–,51,–,·,VLA-4 allo CP=–
Cn1cnc2c(=O)sc3ccccc3c21,–,–,–,–,·,
CCOc1cc(N2CCOCC2)c(OCC)cc1NC(=O)c1nn(CC)c(=O)c2ccccc12,45,·,–,–,–,
O=C(c1cc2ccccc2o1)N1CCN(Cc2ccc3c(c2)OCO3)CC1,–,–,–,–,·,
Cc1ccc(-c2nc(NC(=O)c3nn(C)cc3[N+](=O)[O-])sc2C)cc1,–,–,–,–,·,
O=C(O)c1ccc2c(c1)S(=O)(=O)c1cc(N3CCN(c4ncccn4)CC3)ccc1C2=O,·,·,·,–,·,
O=C(COC(=O)/C=C/C(=O)OCC(=O)NC12CC3CC(CC(C3)C1)C2)NC12CC3CC(CC(C3)C1)C2,85,–,–,–,40,
CCOC(=O)C1Nc2ccc(C(F)(F)F)cc2C2c3ccccc3CC12 (stereo unspecified),56,–,–,–,–,
O=[N+]([O-])c1ccc(COc2ccc(-c3[nH]ncc3-c3ccccc3)c(O)c2)cc1,42,–,–,–,–,
Cc1ccc(/C=C/C(=O)NCCCn2ccnc2)cc1,–,–,–,–,·,
c1ccc(SCCOCCn2cncn2)cc1,–,–,–,–,·,
COCC(=O)Nc1sc2c(c1C(=O)OC)CCCC2,–,–,–,·,·,
Cc1[nH]nc(-c2ccc(O)cc2O)c1Oc1ccccc1,–,–,–,–,·,
Oc1ccccc1CNc1cccc2cccnc12,–,–,–,–,·,
COc1ccc(N(CC(=O)NCc2cccs2)S(=O)(=O)c2ccc(C(C)=O)cc2)cc1,·,·,·,–,·,
Oc1ccc(Cl)cc1/C=C/c1ccc2cccc(O)c2n1,46,–,·,–,–,
Nc1ccc(CCNc2ncnc3c2ncn3[C@@H]2O[C@H](CO)[C@@H](O)[C@H]2O)cc1,–,–,–,–,·,VLA-4 allo CP=–
COc1ccc(C(CCN2CCCCC2)c2c(OC)cc(OC)c3c(-c4ccccc4)cc(=O)oc23)cc1 (stereo unspecified),42,–,–,–,41,
COc1cc(OC)c(C=NNC(=S)NC23CC4CC(CC(C4)C2)C3)c(OC)c1,·,·,·,–,·,
SMILES,NTR1 ag,AI-2 QS mod,VLA-4 inh,DSG3 Ab inh,NTR1 ag conf,others
COc1ccc(OCC(=O)N2CCN(S(=O)(=O)c3ccc4c(c3)OCCO4)CC2)cc1,·,·,·,–,·,
COc1ccc(/C=N/NC(=S)NCC2CCCO2)cc1 (stereo unspecified),–,–,–,–,·,
Cc1ccc2c(c1)c1c(n2CC(O)CNC2CCCCC2)CCCC1 (stereo unspecified),42,–,52,–,53,VLA-4 allo CP=–
O=C1ON=C(c2ccc(Cl)cc2)/C1=C/c1ccc(O)cc1,66,–,–,·,98,
COc1ccc(/C=C2\CC/C(=C\c3ccc(OC)c(OC)c3)C2=O)cc1OC,–,–,–,–,·,
Cc1ccc(OCCN2CCN(c3nc(NCc4ccco4)c4ccccc4n3)CC2)cc1,50,–,–,–,–,
CCSc1nnc(Nc2ccc(C)cc2)s1,–,–,–,–,·,
O=C(/C=C/c1ccccc1[N+](=O)[O-])NCCCn1ccnc1,–,–,62,–,·,VLA-4 allo CP=–
COc1cc(/C=C/C(=O)c2ccc(C)c([N+](=O)[O-])c2)cc(OC)c1O,–,–,–,–,·,
CC(=O)NCc1ccc(S(=O)(=O)N/N=C/c2ccc(Br)cc2)cc1,–,–,–,–,·,
CC1CCCC(NCC(O)COC(c2ccc(F)cc2)c2ccc(F)cc2)C1C (stereo unspecified),52,–,–,–,–,
COc1ccc(/C=C2/SC(=S)N(NS(=O)(=O)c3ccccc3)C2=O)cc1,–,–,–,–,·,
O=S(=O)(c1ccc(N2CC=C(c3ccccc3)CC2)nc1)N1CCCC1,50,–,–,–,–,
CCN(CC(=O)Nc1ccccc1C(F)(F)F)C(=O)c1ccc(NC(=O)c2cccs2)cc1,·,·,·,–,·,
CC(C)N1CC2(CC(c3ccc(Cl)cc3Cl)=NO2)CN1C(=O)c1ccc(C(C)(C)C)cc1 (stereo unspecified),·,·,·,–,·,
CCc1nnc(NC(=O)CCn2cnc3ccccc3c2=O)s1,–,–,–,·,·,
Cc1c(NC(=O)COc2c(F)c(F)c(F)c(F)c2F)c(=O)n(-c2ccccc2)n1C,–,–,–,–,·,
Cc1ccc(-c2nc(Nc3ccc(O)cc3)c3ccccc3n2)cc1,42,–,–,–,–,
CC(=O)Nc1ccc(S(=O)(=O)c2cc(O)ccc2O)cc1,–,–,–,–,·,
O=C(O)c1cc(-c2cccc([N+](=O)[O-])c2)nc2ccccc12,–,–,–,–,·,
CCCC(=O)Nc1ccc(OCC(=O)OC)cc1,–,–,–,–,·,
Cc1ccc(NP(=O)(c2ccc(N(C)C)cc2NC(=O)c2cccs2)N2CCOCC2)cc1 (stereo unspecified),–,–,–,–,·,
OC[C@H]1O[C@@H](n2cnc3c(Nc4ccccc4)ncnc32)[C@H](O)[C@@H]1O,–,–,–,–,·,VLA-4 allo CP=–
CSc1nc2nc(Cl)c(Cl)nc2[nH]1,·,·,·,–,·,
CC(C)NC[C@@H](O)c1ccc(O)c(O)c1,–,–,–,–,·,
CCN1C[C@@H]2[C@@H]3C(=O)N(C)C(=O)[C@@H]3[C@](CC)(C1=O)N2C(=O)c1ccc(C)cc1,·,·,·,–,·,
O=C(Cc1cccc(C(F)(F)F)c1)Nc1ccc(S(=O)(=O)N2CCCC2)cc1,–,·,–,–,·,
O=C(NCc1ccc(F)cc1)Nc1ccc(Cl)cc1,–,?,–,–,·,
Nc1nc(Nc2ccccc2)nc(NC2CCCCC2)c1[N+](=O)[O-],87,–,–,–,–,

# Screening data deposited in PubChem BioAssay by several laboratories.
